# This is part of a sample that, as a whole, favours compounds with a hit. Of some 83,000 tested, about 20% had one in any assay.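 Plates (96-well) were seeded with cells, treated with compound at one concentration, and incubated for 48 hours before percent growth was determined.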 Unmarked numbers belong to inactive results. Calls of active or inactive are those of the source. How the source made its calls: active means growth percent below 10; inactive means the rest.
# System: MDA-MB-468 breast
# Experiment: NCI-60 one-dose screen, 48 h (100 = growth as untreated, 0 = no growth, -100 = all killed)
# Conditions: 10 µM unless noted
row,SMILES,growth
1,Cc1nc(-c2ccc(Cl)cc2)ccc1NC(=O)Nc1cccc(C(F)(F)F)c1,98.5%
2,COc1cc(C(=O)/C=C/c2c(C)n([O-])c3ccc(C)cc3[n+]2=O)cc(OC)c1OC,30.3%
3,CC1=N/C(=C\c2cccc(Br)c2)C(=O)O1,107%
4,CCOc1cc2ncc(C#N)c(Nc3ccc(OCc4cccc(F)c4)c(Cl)c3)c2cc1NC(=O)CC1CCSS1 (centres undefined),-5.09% (active)
5,COc1ccc(/C=C\c2cc(OC)c(OC)c(OC)c2)cc1OC(=O)c1cccc(Cn2cc(CCOC(=O)c3cccc(Cn4nnc5c4C(=O)c4ccccc4C5=O)c3)nn2)c1,5.62% (active)
6,O=c1c2ccccc2n(CC(O)CN2CCCC2)c2c(Br)cccc12 (centres undefined),97.1%
7,O=C(OCc1ccc2cccc(O)c2n1)N1CCN(C(=O)c2cc3cc(F)ccc3[nH]2)CC1,-59.2% (active)
8,O=c1sc2ncnc3ncn1c32,8.83% (active)
9,CC(C)(C)c1ccc(OCCOC(=O)CBr)cc1,87.6%
10,COc1cc(C2=NN(C(C)=O)C(c3ccc(N4CCOCC4)cc3)C2)cc(OC)c1OC (centres undefined),96.7%
11,Nc1ccc2c(c1)c(N)nn2C(=O)Nc1ccc(Cc2ccccc2)cc1,98.4%
12,Fc1ccc(NCc2cn(-c3ccccc3)nc2-c2ccc(OCc3ccccc3)cc2)cc1Cl,119%
13,O=C1[C@@H]2Cc3c([nH]c4ccccc34)[C@@H](c3ccc(Cl)cc3)N2C(=O)CN1C1CCN(Cc2ccccc2)CC1,49.5%
14,O=[N+]([O-])c1cc(CCl)ccc1OCCBr,92.4%
15,Oc1[nH]c2cc(Cl)ccc2c1/C=c1/ccc2c(c1)N=C(c1cc(F)cc(F)c1)N=2,-19.6% (active)
16,O=C1C=CC2(O)OC(c3ccccc3)CC(=O)C2=C1O (centres undefined),70.7%
17,C=C(CN1CC=CCC1)[C@@H]1CC[C@]2(C(=O)OC)CC[C@]3(C)[C@H](CC[C@@H]4[C@@]5(C)CC[C@H](OC(C)=O)C(C)(C)[C@@H]5CC[C@]43C)[C@@H]12,55.6%
18,O=S(=O)(O)c1cccc2cccnc12,100%
19,O=C(Nc1cccc2c1CCCC2)c1cc2ccccc2cc1O,33.8%
20,CCOC(=O)N1C/C(=C/c2ccc(Cl)cc2)C(=O)/C(=C/c2ccc(Cl)cc2)C1,33.1%
21,Cc1nccc2c3ccc(OCc4cn(-c5ccc(Br)cc5)nn4)cc3n(CCCc3ccccc3)c12,108%
22,CC(=O)N1N=C(c2ccc(C)cc2)CC1c1cn(-c2ccccc2)nc1-c1cccc(Nc2ccnc3cc(Cl)ccc23)c1 (centres undefined),9.76% (active)
23,C=C1C(=O)O[C@H]2[C@H]1CC/C(COC(=O)/C=C/C(=O)NCc1ccc(Cn3c(=O)sn(-c4ccccc4)c3=O)cc1)=C\CC[C@@]1(C)O[C@@H]21,-43.4% (active)
24,N#Cc1nc(-c2ccccc2)oc1S(=O)(=O)N1CCN(CCc2ccccn2)CC1,25.7%
25,COC(=O)[C@@H]1CCCN1C(=O)[C@@H]1CCCN1C(=O)[C@@H](Cc1c[nH]c2ccccc12)NC(=S)Nc1cc(C(F)(F)F)cc(C(F)(F)F)c1,2.25% (active)
26,COc1ccc(-c2nc(/C=C3\SC(=NCc4ccccc4)NC3=O)c3ccccn23)cc1,-56.9% (active)
27,C=C(C)[C@@H]1CC[C@]2(C(=O)OC)CC[C@]3(C)[C@H](CC[C@@H]4[C@@]5(C)C/C(=C/c6ccc(OC)cc6)C(=O)C(C)(C)[C@@H]5CC[C@]43C)[C@@H]12,76%
28,COc1ccc(OC)c(Nc2nnc(-c3ccc(O)c(OC)c3)o2)c1,71.7%
29,Nc1ccc2ccccc2c1-c1c(N)ccc2ccccc12,11.8%

# Source: PubChem BioAssay (NCI)
